This is an account of results in PubChem BioAssay (EPA / NIEHS).

Activity calls are given as the source filed them. Rule for the calls: active = hit-call score of the fitted dose curve at least 0.9, where 1 is the maximum; inactive = score below 0.9.

Assay [1] can be described thus: ATG_GLI_CIS: Attagene CIS-FACTORIAL HepG2 Assay for human Zinc Finger Protein GLI1 (AID 2282945). Conditions: HepG2, Attagene cis-factorial reporter mRNA, GLI element; actives raise or lower the signal. The gist of the method:
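HepG2 cells transiently transfected with cis-promoter multiplexed reporter units report endogenous transcription factor activity. After 24 h chemical exposure, reporter mRNA was quantified by RT-PCR, 6-FAM labelling, HpaI digestion and capillary electrophoresis, with bidirectional fitting against DMSO.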

In assay [2] the target is Bile acid receptor (Homo sapiens) (UniProt Q96RI1). The assay is described as follows: ATG_IR1_CIS: Attagene CIS-FACTORIAL HepG2 Assay for human Nuclear Receptor Subfamily 1 Group H Member 4 (NR1H4), IR1 submotif (AID 2282946). The note with it: IR1 reporter transcription, actives raise or lower the signal. The gist of the method:
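Transient MRTU transfection, HepG2; 24 h dosing; RNA → RT-PCR → 6-FAM primer extension → HpaI digest → capillary electrophoresis fluorescence. Gain/loss of signal fitted relative to DMSO.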

A short description of assay [3]: ATG_GRE_CIS: Attagene CIS-FACTORIAL HepG2 Assay for human Glucocorticoid Response Elements (GRE) (AID 2282947). The note with it: HepG2 GRE cis-reporter, Attagene multiplex mRNA; actives raise or lower the signal. In outline:
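HepG2 cells transiently transfected with multiple cis-promoter reporter units measure endogenous TF activity; 24 h compound exposure. Reporter mRNA quantified by RT-PCR, FAM labelling, HpaI digestion and capillary electrophoresis; bidirectional fit vs DMSO baseline.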

A short description of assay [4]: ATG_ISRE_CIS: Attagene CIS-FACTORIAL HepG2 Assay for human Interferon Regulatory Factor 1 (IRF1) binding to an Interferon-Stimulated Response Element (ISRE) (AID 2282948). Conditions: HepG2 ISRE cis-reporter (Attagene), mRNA transcription readout; actives raise or lower the signal. In outline:
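Transiently transfected HepG2 cells carrying cis-element reporter units, dosed 24 hours. Reporter mRNA quantified by RT-PCR, fluorescent primer extension, HpaI digestion and capillary electrophoresis. Bidirectional fitting relative to DMSO.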

Assay [5] is described as follows: ATG_M_32_CIS: Attagene CIS-FACTORIAL HepG2 Assay for M32 Transcription Factor (Internal Marker) (AID 2282949).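 Note: background control marker of the multiplexed CIS panel rather than a real target.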 The note with it: HepG2 Attagene cis-factorial M32 reporter, mRNA; actives raise or lower the signal. The gist of the method: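 Internal background marker read-out: RT-PCR/capillary electrophoresis fluorescence of reporter transcripts from transiently transfected HepG2 cells after 24 h chemical exposure. Activity fitted bidirectionally relative to DMSO negative control.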

For assay [6], the target named is Hypoxia-inducible factor 1-alpha (Homo sapiens) (UniProt Q16665). The assay is described as follows: ATG_HIF1a_CIS: Attagene CIS-FACTORIAL HepG2 Assay for human Hypoxia Inducible Factor 1 (HIF1A) (AID 2282951). The note with it: HepG2 Attagene cis-factorial HIF1a reporter transcription; actives raise or lower the signal. In outline:
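Transient MRTU transfection of human HepG2 liver cells, 24 h compound treatment, then total RNA isolation, oligo(dT) reverse transcription, PCR amplification, fluorescent labelling and capillary electrophoresis of reporter fragments. Gain or loss relative to DMSO.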

The target in assay [7] is Hepatocyte nuclear factor 6 (Homo sapiens) (UniProt Q9UBC0). The assay is described as follows: ATG_HNF6_CIS: Attagene CIS-FACTORIAL HepG2 Assay for human Hepatocyte Nuclear Factor 6 (HNF6) (AID 2282952). The note with it: HepG2 Attagene cis-factorial HNF6 reporter transcription; actives raise or lower the signal. In outline:
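HepG2 cells transiently transfected with cis-element-driven multiplexed reporter units measuring endogenous transcription factor activity. After 24 h exposure, reporter mRNA quantified by RT-PCR, FAM-labelled fragments and capillary electrophoresis; bidirectional fitting versus DMSO.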

Assay [8] addresses Heat shock factor protein 1 (Homo sapiens) (UniProt Q00613). The assay is described as follows: ATG_HSE_CIS: Attagene CIS-FACTORIAL HepG2 Assay for human Heat Shock Transcription Factor 1 (HSE) (AID 2282953). The note with it: HepG2 HSE cis-reporter, Attagene RNA transcription; actives raise or lower the signal. The gist of the method:
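After a 24 h incubation with test chemical, transfected HepG2 cells were harvested for RNA; reporter transcripts were measured by RT-PCR and capillary electrophoresis. Values reflect gain or loss of signal relative to DMSO.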

Assay [9] can be described thus: ATG_MRE_CIS: Attagene CIS-FACTORIAL HepG2 Assay for human Metal Responsive Element (MRE) (AID 2282954). Conditions: HepG2 MRE cis-reporter transcription, Attagene multiplex; actives raise or lower the signal. In outline: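 HepG2 cells transiently transfected with multiple cis-element reporter units measure endogenous MTF1-driven transcription. After 24 h compound exposure, reporter mRNA is quantified by RT-PCR with 6-FAM labelling, HpaI digestion and capillary electrophoresis; bidirectional fits versus DMSO.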

Assay [10] is described as follows: ATG_PBREM_CIS: Attagene CIS-FACTORIAL HepG2 Assay for human Phenobarbital-responsive Enhancer Module (PBREM) (AID 2282955). The note with it: HepG2 PBREM cis-reporter, Attagene multiplexed transcription; actives raise or lower the signal. The gist of the method: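 Endogenous transcription factors in human liver HepG2 cells drive a PBREM cis-element reporter, whose transcript level after 24 h treatment is quantified by RT-PCR with capillary electrophoresis; activity fitted in both directions against DMSO.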

A short description of assay [11]: ATG_PXRE_CIS: Attagene CIS-FACTORIAL HepG2 Assay for human Pregnane X Receptor Element (PXRE) (AID 2282957). Conditions: HepG2 Attagene CIS-FACTORIAL PXRE reporter, mRNA; actives raise or lower the signal. In outline:
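HepG2 cells transiently transfected with cis-element-driven multiplexed reporter units; after 24 h chemical exposure, reporter mRNA measured by RT-PCR, 6-FAM labelling, HpaI digestion and capillary electrophoresis. Bidirectional fitting relative to DMSO.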

A short description of assay [12]: ATG_RORE_CIS: Attagene CIS-FACTORIAL HepG2 Assay for human RAR-related Orphan Receptor Element (RORE) (AID 2282959). Conditions: HepG2 Attagene cis-factorial RORE reporter, mRNA; actives raise or lower the signal. The gist of the method:
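Transient MRTU transfection of human HepG2 liver cells (FuGene 6); 24 h compound exposure; TriZol RNA, oligo(dT) RT, PCR, FAM labeling, HpaI cut, CE fragment analysis. DMSO = negative control/baseline.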

Assay [13] in a line: ATG_Sox_CIS: Attagene CIS-FACTORIAL HepG2 Assay for human SRY-box transcription factor (SOX) (AID 2282960). Conditions: HepG2 Attagene cis-factorial SOX reporter, mRNA; actives raise or lower the signal. In outline:
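Endogenous factor activity in human liver HepG2 cells carrying transfected cis-regulated reporter units. RNA taken 24 h post-dose, reverse-transcribed, PCR-amplified and sized by capillary electrophoresis. Gain or loss of signal fitted relative to DMSO.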

In assay [14] the target is Transcription factor Sp1 (Homo sapiens) (UniProt P08047). The assay is described as follows: ATG_Sp1_CIS: Attagene CIS-FACTORIAL HepG2 Assay for human Specificity Protein 1 (Sp1) (AID 2282961). Conditions: HepG2 Sp1 cis-reporter transcription, actives raise or lower the signal. In outline:
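Transient MRTU-transfected HepG2, 24 h compound exposure. Total RNA → oligo(dT) RT → PCR of reporter → 6-FAM primer extension → HpaI digest → CE. Endpoint fitted both directions vs DMSO.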

Assay [15] is described as follows: ATG_SREBP_CIS: Attagene CIS-FACTORIAL HepG2 Assay for human Sterol Regulatory Element Binding (SREBP) (AID 2282962). The note with it: HepG2 Attagene cis-factorial SREBP reporter, mRNA; actives raise or lower the signal. The gist of the method: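 HepG2 cells transiently transfected with multiplexed cis-promoter reporter units sensing endogenous transcription factors; reporter mRNA measured 24 h after dosing by RT-PCR, 6-FAM labeling, HpaI digestion and capillary electrophoresis. Bidirectional fit versus DMSO.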

In assay [16] the target is Signal transducer and activator of transcription 3 (Homo sapiens) (UniProt P40763). The assay is described as follows: ATG_STAT3_CIS: Attagene CIS-FACTORIAL HepG2 Assay for human Signal Transducer and Activator of Transcription 3 (STAT3) (AID 2282963). The note with it: HepG2, Attagene cis-factorial STAT3 reporter transcription; actives raise or lower the signal. The gist of the method: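 HepG2 cells transiently transfected with cis-element-driven multiple reporter transcription units; after 24 h chemical exposure, reporter mRNA measured by RT-PCR, 6-FAM primer-extension labelling, HpaI digestion and capillary electrophoresis. Bidirectional fitting versus DMSO baseline.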

Assay [17] can be described thus: ATG_TA_CIS: Attagene CIS-FACTORIAL HepG2 Assay for human TA Basal Promoter (AID 2282964). Conditions: HepG2 Attagene CIS-factorial TA basal promoter reporter; actives raise or lower the signal. In outline: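 Multiplexed mRNA reporter assay, HepG2, 24 h. Reporter cDNA amplified, 6-FAM primer-extended, HpaI-cut, CE-sized; DMSO = negative control and baseline.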
Assay [18] is described as follows: ATG_M_06_CIS: Attagene CIS-FACTORIAL HepG2 Assay for M06 Transcription Factor (Internal Marker) (AID 2282950). The note with it: HepG2 Attagene CIS-FACTORIAL M06 internal marker reporter; actives raise or lower the signal. The gist of the method:
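Fluorescence-labelled RT-PCR products from cis-promoter reporter units, cut with HpaI and resolved by capillary electrophoresis, give the signal. Cells are human HepG2, dosed for 24 h. Serves as background control, fitted relative to DMSO.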

In assay [19] the target is Paired box protein Pax-6 (Homo sapiens) (UniProt P26367). The assay is described as follows: ATG_Pax6_CIS: Attagene CIS-FACTORIAL HepG2 Assay for human Paired Box 6 (PAX6) (AID 2282956). Conditions: HepG2 CIS-FACTORIAL PAX6 reporter transcription, RNA readout; actives raise or lower the signal. The gist of the method: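 HepG2 cells transiently transfected with cis-promoter-driven multiplexed reporter units sensing endogenous transcription factor activity; 24 h chemical exposure. Reporter mRNA quantified by RT-PCR, 6-FAM labelling, HpaI digestion and capillary electrophoresis; bidirectional fit versus DMSO baseline.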

A short description of assay [20]: ATG_PPRE_CIS: Attagene CIS-FACTORIAL HepG2 Assay for human Peroxisome Proliferator-activated Response Element (PPRE) (AID 2282958). The note with it: HepG2 PPRE cis-element reporter, Attagene transcription factor profiling; actives raise or lower the signal. The gist of the method:
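HepG2, transient MRTU transfection (cis promoter elements, endogenous TFs). 24 h dosing. RNA → oligo(dT) RT → PCR → 6-FAM primer extension → HpaI digest → CE. Bidirectional fit vs DMSO.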

One may read the AC50 as the concentration at which the activity in the assay is half-maximal.

Paired box protein Pax-6 (Homo sapiens), sequence (P26367 whole entry, looked up): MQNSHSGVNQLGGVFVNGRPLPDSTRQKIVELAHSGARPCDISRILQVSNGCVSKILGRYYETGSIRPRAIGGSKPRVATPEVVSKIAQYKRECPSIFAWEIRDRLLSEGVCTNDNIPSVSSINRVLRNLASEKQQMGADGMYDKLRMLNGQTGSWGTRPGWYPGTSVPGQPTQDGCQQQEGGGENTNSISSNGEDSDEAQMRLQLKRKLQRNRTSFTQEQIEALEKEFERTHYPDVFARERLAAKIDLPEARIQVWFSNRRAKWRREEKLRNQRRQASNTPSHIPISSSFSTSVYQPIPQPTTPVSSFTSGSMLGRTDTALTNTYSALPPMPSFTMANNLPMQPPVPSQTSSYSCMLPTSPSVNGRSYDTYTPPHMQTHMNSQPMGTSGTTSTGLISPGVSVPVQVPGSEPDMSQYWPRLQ
Hepatocyte nuclear factor 6 (Homo sapiens), sequence (Q9UBC0 whole entry, looked up, the tested form may be a part): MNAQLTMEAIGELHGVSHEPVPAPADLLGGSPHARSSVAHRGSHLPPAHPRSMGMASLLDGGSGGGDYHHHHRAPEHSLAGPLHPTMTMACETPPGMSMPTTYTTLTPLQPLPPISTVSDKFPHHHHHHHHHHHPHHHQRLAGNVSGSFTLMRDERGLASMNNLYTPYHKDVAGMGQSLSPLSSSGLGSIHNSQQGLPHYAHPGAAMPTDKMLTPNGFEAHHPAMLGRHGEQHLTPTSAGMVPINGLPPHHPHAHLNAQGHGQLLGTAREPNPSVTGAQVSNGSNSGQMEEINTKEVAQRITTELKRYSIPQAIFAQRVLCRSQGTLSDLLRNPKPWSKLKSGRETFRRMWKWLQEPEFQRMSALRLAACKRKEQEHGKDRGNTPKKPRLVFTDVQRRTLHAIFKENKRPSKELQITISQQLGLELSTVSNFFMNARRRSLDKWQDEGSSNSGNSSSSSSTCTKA
Hypoxia-inducible factor 1-alpha (Homo sapiens), sequence (Q16665 whole entry, looked up, the tested form may be a part): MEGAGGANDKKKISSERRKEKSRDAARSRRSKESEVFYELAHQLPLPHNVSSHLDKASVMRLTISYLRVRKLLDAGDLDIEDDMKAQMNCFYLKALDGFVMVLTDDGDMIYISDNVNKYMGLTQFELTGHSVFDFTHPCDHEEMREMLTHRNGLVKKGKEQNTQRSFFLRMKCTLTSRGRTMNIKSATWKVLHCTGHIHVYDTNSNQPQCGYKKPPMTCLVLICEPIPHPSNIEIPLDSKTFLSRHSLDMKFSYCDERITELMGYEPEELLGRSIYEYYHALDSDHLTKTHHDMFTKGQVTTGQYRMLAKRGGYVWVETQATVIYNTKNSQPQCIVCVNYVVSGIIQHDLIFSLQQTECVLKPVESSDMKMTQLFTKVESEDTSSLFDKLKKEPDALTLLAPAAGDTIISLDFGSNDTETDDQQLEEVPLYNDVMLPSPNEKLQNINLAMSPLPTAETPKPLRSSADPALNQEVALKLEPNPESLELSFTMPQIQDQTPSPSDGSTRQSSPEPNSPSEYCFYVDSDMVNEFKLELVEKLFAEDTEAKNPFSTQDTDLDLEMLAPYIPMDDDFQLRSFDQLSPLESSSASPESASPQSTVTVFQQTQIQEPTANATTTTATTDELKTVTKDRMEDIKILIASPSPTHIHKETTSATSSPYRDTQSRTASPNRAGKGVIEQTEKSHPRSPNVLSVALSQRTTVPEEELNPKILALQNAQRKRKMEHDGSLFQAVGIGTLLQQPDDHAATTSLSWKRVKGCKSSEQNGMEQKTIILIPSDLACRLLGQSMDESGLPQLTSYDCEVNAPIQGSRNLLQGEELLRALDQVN
Transcription factor Sp1 (Homo sapiens), sequence (P08047 whole entry, looked up): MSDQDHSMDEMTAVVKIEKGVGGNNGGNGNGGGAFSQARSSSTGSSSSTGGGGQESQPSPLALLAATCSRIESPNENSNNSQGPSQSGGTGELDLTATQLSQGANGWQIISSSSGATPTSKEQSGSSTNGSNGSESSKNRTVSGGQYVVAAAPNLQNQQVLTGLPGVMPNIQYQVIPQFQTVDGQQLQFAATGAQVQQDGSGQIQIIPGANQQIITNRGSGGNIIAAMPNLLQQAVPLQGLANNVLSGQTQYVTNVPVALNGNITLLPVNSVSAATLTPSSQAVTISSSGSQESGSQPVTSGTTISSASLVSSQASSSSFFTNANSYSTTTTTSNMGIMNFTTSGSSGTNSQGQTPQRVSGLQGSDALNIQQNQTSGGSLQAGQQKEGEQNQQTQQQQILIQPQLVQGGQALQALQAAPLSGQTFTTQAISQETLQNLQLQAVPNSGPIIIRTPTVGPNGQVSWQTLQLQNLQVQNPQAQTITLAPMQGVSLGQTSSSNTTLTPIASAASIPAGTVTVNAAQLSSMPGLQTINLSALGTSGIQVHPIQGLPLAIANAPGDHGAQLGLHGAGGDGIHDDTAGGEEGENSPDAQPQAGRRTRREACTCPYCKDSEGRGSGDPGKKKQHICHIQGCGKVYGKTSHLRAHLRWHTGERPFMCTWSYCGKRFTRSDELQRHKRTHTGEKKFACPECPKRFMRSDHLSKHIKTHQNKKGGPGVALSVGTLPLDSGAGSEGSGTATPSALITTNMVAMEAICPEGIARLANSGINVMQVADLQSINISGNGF
Heat shock factor protein 1 (Homo sapiens), sequence (Q00613 whole entry, looked up): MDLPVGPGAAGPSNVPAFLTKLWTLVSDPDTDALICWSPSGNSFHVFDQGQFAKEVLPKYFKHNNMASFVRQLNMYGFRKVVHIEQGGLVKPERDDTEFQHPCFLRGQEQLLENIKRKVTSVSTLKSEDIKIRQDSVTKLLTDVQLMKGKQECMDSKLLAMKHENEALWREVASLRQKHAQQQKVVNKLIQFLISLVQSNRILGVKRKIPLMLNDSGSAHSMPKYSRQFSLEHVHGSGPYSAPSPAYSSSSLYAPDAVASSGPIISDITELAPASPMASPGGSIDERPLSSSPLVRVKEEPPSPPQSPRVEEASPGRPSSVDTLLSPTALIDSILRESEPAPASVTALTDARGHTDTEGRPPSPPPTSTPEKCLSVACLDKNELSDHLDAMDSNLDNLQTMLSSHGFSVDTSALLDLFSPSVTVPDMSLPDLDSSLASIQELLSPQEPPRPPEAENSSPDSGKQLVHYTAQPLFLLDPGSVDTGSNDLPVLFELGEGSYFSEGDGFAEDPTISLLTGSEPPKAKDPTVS
Bile acid receptor (Homo sapiens), sequence (Q96RI1 whole entry, looked up): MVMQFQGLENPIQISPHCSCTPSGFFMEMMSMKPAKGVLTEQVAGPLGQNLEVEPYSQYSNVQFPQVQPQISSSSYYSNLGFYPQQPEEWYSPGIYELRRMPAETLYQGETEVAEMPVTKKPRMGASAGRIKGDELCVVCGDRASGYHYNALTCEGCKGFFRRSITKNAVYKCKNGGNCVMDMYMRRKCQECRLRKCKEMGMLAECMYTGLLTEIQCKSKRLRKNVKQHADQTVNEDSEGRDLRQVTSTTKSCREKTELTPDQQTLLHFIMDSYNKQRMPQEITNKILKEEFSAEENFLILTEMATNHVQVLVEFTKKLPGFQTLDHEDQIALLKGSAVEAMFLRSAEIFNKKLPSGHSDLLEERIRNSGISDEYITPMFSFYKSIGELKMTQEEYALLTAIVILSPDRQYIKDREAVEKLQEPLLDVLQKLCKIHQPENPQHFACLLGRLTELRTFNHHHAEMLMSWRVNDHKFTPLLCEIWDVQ
Signal transducer and activator of transcription 3 (Homo sapiens), sequence (P40763 whole entry, looked up): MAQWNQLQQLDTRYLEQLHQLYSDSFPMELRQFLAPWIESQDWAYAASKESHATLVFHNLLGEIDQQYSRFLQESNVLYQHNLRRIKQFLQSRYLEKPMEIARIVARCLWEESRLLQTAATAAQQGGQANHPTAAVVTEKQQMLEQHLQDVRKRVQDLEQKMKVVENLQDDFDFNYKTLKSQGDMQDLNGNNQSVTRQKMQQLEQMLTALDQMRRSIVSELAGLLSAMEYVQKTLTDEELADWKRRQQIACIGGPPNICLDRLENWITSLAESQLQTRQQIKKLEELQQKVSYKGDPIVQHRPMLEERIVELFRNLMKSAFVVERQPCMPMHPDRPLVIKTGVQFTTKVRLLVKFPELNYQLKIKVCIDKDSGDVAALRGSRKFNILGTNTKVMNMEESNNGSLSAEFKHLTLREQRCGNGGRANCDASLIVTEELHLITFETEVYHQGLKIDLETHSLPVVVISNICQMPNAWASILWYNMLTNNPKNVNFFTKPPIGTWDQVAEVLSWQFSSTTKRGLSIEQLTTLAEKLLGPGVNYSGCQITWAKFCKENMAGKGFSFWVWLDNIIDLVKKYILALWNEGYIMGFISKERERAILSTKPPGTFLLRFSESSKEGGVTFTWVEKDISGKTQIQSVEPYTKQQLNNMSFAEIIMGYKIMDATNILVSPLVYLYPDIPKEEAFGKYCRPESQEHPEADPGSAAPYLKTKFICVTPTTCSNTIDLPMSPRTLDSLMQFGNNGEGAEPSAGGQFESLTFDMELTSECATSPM

In the case of `COc1ccc(C(=O)c2ccccc2)c(O)c1`, the result in [1], in assay [3], in [4], in assay [5], in [6] and in assay [7] was inactive. Also, the compound was classed as inactive in [8], in [13], in [14], in [15] and in [16]. For the same compound, the AC50 in assay [2] was 151 µM (active); in [9], 130 µM (active); in assay [10], 85.9 µM (active); in assay [11] it was 26.7 µM (active); in assay [12] it was 100 µM (active); in assay [17] it was 121 µM (active).

Take `CCC[Si](OC)(OC)OC`: the compound was classed as inactive in assay [1], in assay [2], in assay [4], in assay [5], in [18] and in assay [6]. The compound was classed as inactive in assay [7], in assay [8], in assay [9], in assay [19], in assay [12] and in assay [13]. For the same compound, the compound was called inactive in [14], in assay [15], in [16] and in assay [17]. In addition, in [11], the AC50 was 129 µM (active).

Consider `N=C1C=CC(=C(c2ccc(N)cc2)c2ccc(N)cc2)C=C1`, for which the compound was called inactive in assay [1], in [2], in [5], in [7], in [10] and in assay [20]. In addition, the call in assay [12], in [13], in [14] and in assay [16] was inactive. Further, the AC50 is 23.9 µM (active) in [3]; 33.4 µM (active) in assay [4]; 42.5 µM (active) in [8]; 48.2 µM (active) in assay [9]; 37.8 µM (active) in assay [19]; 56.6 µM (active) in [11]. For the same compound, the AC50 in assay [15] was 26 µM (active); in assay [17], 81.3 µM (active).

Regarding `CC=CC(=O)OCC(C)C`, the outcome in [1], in [2], in assay [3], in assay [4], in [18] and in assay [6] was inactive. Further, the outcome in assay [7], in assay [8], in assay [9], in [19], in assay [11] and in assay [20] was inactive. Further, the compound was classed as inactive in assay [13], in assay [14], in assay [15], in [16] and in [17].
